Compound activity from PubChem.
Insulin prom inh = inhibitors of insulin promoter-driven GFP, primary screen, imaging, TRM-6 cells (human fetal islet line), eGFP reporter, cell count. reporter expression induced with tamoxifen. inhibition, % at 2 µM. 130,000 tested, 0.9% active;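 active = inhibition above the mean plus 3 SD, with well images judged a real hit on visual review, cut at about 60% in these data, passing the limit was not always enough; inconclusive = inhibition over the cutoff but images rejected on review; inactive = inhibition not above the cutoff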
Insulin prom up = insulin promoter activators in MIN6 cells, imaging, high-content screening, mouse beta cells | MIN6 insulin promoter-GFP reporter; hits give high values | AID 1625, 2009 | z-score at 5 µM | 190,000 tested, 0.3% active;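 active = z-score above 3 at 5 µM with at least 500 cells counted in the well; inconclusive = wells under 500 cells, flagged as cytotoxic or low count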
Cl transport mod = KCC2 cotransporter modulators, thallium flux, primary screen, cell-based, HEK293 KCC2, FluoZin-2 fluorescence, MLSMR | Solute carrier family 12 member 5 (Homo sapiens), Q9H2X9 | KCC2 cells, thallium flux FluoZin-2 fluorescence | B-score of Tl+ flux slope (higher = more flux/activation; lower = inhibition) at 10 µM | 190,000 tested, 2.2% active;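 active = thallium flux slope and its plate-corrected score both differing from the plate sample mean at a set confidence after two filtering rounds, in either direction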;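 also: slope of fluorescence scaled to starting intensity during 10 to 20 s after thallium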
ROMK mod = ROMK potassium channel modulators, primary screen, cell-based, thallium flux, MLSMR library. ATP-sensitive inward rectifier potassium channel 1 (Homo sapiens), P48048. Tet-inducible ROMK, thallium flux fluorescence; actives lie on both sides. B-score at 10 µM. 130,000 tested, 2% active. AID 1918, 2009;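 active = signal ratio slope over the read window, or its plate-corrected B-score, at least 3 SD from the plate mean, either direction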;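 also: B-score of the F/F0 ratio slope over 7 to 12 s after thallium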
Target sequence (P48048 whole entry, looked up): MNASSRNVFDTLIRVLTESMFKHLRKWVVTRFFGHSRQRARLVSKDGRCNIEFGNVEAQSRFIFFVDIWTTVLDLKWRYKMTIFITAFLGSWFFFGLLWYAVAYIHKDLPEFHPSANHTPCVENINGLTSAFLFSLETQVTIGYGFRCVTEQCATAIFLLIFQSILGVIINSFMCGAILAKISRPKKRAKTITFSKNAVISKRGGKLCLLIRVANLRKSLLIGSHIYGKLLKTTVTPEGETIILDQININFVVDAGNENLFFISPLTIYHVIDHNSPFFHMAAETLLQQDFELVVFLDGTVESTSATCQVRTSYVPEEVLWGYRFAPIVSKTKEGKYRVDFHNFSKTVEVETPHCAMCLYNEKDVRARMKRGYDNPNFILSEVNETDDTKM
WT yeast gro inh = growth inhibition of WT strain, primary screen, mitochondrial fusion inhibitor project, WT and mutant strains, chemical genetic; 190,000 tested, 2.1% active; mitochondrial fusion phenotypic screen; AID 1362, 2008; inhibition, % at 10 µM; in the data active = inhibition above about 58%; tested in S. cerevisiae
Lmaj promast = Leishmania major promastigote growth inhibition, primary screen. 200,000 tested, 9% active. inhibition, % at 10 µM. Leishmania major promastigotes, resazurin fluorescence viability. AID 1063, 2008; in the data active = inhibition above about 50%;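 also: promastigotes grown with compound for 44 hours at 28 °C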
Large screens that a line does not name were inactive. A selection: hits, their analogues and other compounds. The true share with any hit is near 12%.

O=C(NC1CCCCC1)C(c1ccc(O)cc1)N(CC1CCCO1)C(=O)C1COc2ccccc2O1 (stereo not drawn)	Lmaj promast 50.1 (no result: Insulin prom up)
CN1CCN(C(=S)c2cn(Cc3ccc(F)cc3)c3ccccc23)CC1	Lmaj promast 51 (no result: Cl transport mod)
Cc1cc(C)c2cc(CN(CCN(C)C)C(=O)Nc3ccccc3Cl)c(=O)[nH]c2c1	Lmaj promast 58.3
O=C(Nc1ccc(S(=O)(=O)Nc2ccccc2)cc1)c1ccc(CN2CCOCC2)cc1	Lmaj promast 82.5 (no result: Insulin prom inh)
Cc1ccc(C2C3CSCC=C3C(C#N)=C(N)C2(C#N)C#N)cc1 (stereo not drawn)	Lmaj promast 61
CC(c1ccccc1)n1c(Cn2ncc3ccccc3c2=O)n[nH]c1=S (stereo not drawn)	none
COc1ccccc1NC(=O)COc1ccccc1	none
N#C/C(=C/c1ccc(CNS(=O)(=O)c2ccccc2)o1)C(N)=O	Lmaj promast 50.8
CCCCc1cc(=O)oc2cc(O)cc(O)c12	none (no result: Insulin prom inh)
N#Cc1ccc(S(=O)(=O)N2CCCN(c3nc4ccc(Cl)cc4s3)CC2)cc1	none (no result: Insulin prom inh, Cl transport mod, ROMK mod, WT yeast gro inh, Lmaj promast)
Cc1ccc(C)c(NC(=S)NCCSc2ccc(Cl)cc2)c1	WT yeast gro inh 77.8
COCCCNC(=O)C1CCN(C(=O)c2cc3sccc3n2Cc2ccc(F)cc2)CC1	none (no result: Insulin prom inh)
O=C(CNc1ccccc1)N/N=C/c1cn(-c2ccccc2)nc1-c1ccccc1	Lmaj promast 69 (no result: ROMK mod)
CC(=O)Nc1ccc(C2=NN(C)C(=NCc3ccccc3)SC2)cc1	Lmaj promast 67
O=C(NCc1ccco1)C1CCN(C(=O)c2cc3sccc3n2Cc2ccc(F)cc2)CC1	Lmaj promast 79 (no result: ROMK mod)
CC(C)OC(=O)C(C(=O)C(F)(F)F)c1cc(NS(=O)(=O)c2ccc3ccccc3c2)c2ccccc2c1O (stereo not drawn)	WT yeast gro inh 62 (no result: Insulin prom inh, ROMK mod)
O=C1CCCCCN1CP(=O)(O)CCc1ccccc1	none (no result: Insulin prom inh, Insulin prom up)
COCCN1CN(S(=O)(=O)c2ccccc2)c2nc3ccccc3nc21	Insulin prom up 3.14 (no result: ROMK mod)
Cc1[nH]c2ccccc2c1C(O)CN1CCN(c2cccc(C(F)(F)F)c2)CC1 (stereo not drawn)	Lmaj promast 60 (no result: Insulin prom inh, Cl transport mod, ROMK mod)
COc1ccc(N(CC(=O)Nc2nc3ccc(C)cc3s2)S(=O)(=O)c2c(C)nn(C)c2C)cc1	Lmaj promast 66 (no result: Insulin prom inh, ROMK mod)
CC(=O)NC1(C2CCCCC2=O)CCCCC1 (stereo not drawn)	none (no result: Insulin prom inh)
Cc1cc(NC(=O)C23CC4CC(C2)CC(n2cnc([N+](=O)[O-])n2)(C4)C3)no1	Lmaj promast 51 (no result: Insulin prom inh)
COc1ccc([N+](=O)[O-])cc1N(CC(O)CN(CC(C)C)CC(C)C)S(=O)(=O)c1ccccc1 (stereo not drawn)	none (no result: Cl transport mod, ROMK mod)
C=C(C)C1CC=C(C)/C(=N/NC(=O)c2cccc([N+](=O)[O-])c2)C1 (stereo not drawn)	Lmaj promast 100
O=C(Cc1ccccc1)N[C@@H](Cc1ccccc1)C(=O)O	none (no result: Insulin prom inh, ROMK mod)
O=C(NC1CCCC1)C(c1ccc(Cl)cc1)N(Cc1ccc(F)cc1)C(=O)CCl (stereo not drawn)	Lmaj promast 100 (no result: Insulin prom up)
COc1cccc(Nc2nc3ccc(OC)cc3s2)c1	Insulin prom inh 71
CCOc1ccc(OCC(=O)Nc2ccc(OC)cc2[N+](=O)[O-])cc1	none (no result: Insulin prom inh)
Nc1ccc2c(c1)CC(=O)c1ccccc1S2	Insulin prom inh 77, Insulin prom up inconclusive (no result: Cl transport mod)
O=C(ONC1=NCCCCC1)c1ccc(Cl)cc1	none
CCN(CC)S(=O)(=O)c1ccc(N2CCOCC2)c(NC(=O)c2ccc(C#N)cc2)c1	none (no result: Insulin prom inh)
CCOC(=O)C1CCN(CC(O)COc2ccc(C(C)=O)cc2)CC1 (stereo not drawn)	Lmaj promast 92 (no result: Insulin prom inh, Cl transport mod, ROMK mod)
CNS(=O)(=O)c1cc(Br)ccc1S(=O)c1ccccc1C(=O)O (stereo not drawn)	none (no result: Insulin prom inh, ROMK mod, WT yeast gro inh, Lmaj promast)
C=CCn1c(SCC(=O)NCc2ccccc2)nnc1C1CCCCC1	Lmaj promast 77.7 (no result: ROMK mod)
Cc1cc(NC(=O)c2c(Br)c(C)nn2C)no1	none
CCN(CC)S(=O)(=O)c1ccc(C(=O)OCCN2C(=O)c3cccc4c(N5CCOCC5)ccc(c34)C2=O)cc1	none (no result: ROMK mod)
CC12CCC(C/C1=N/NC(=O)Nc1ccccc1)C2(C)C (stereo not drawn)	Lmaj promast 95.0
CS(=O)(=O)Nc1ccc(C(=O)N2CCc3ccccc3C2)cc1	none (no result: Insulin prom inh, Cl transport mod)
O=C(CCN1C(=O)/C(=C/c2cccs2)SC1=S)NC1=NCCS1	WT yeast gro inh 72 (no result: Insulin prom inh, Insulin prom up, ROMK mod)
O=C(NCc1ccccc1)C1=C[C@@H](c2ccc(Br)cc2)C[C@@H](OCc2ccc(CO)cc2)O1	Lmaj promast 55 (no result: Insulin prom inh, Insulin prom up, ROMK mod)
CC1=CC(=NOC(=O)/C=C/c2ccccc2)C=C(C)C1=O	Lmaj promast 101 (no result: ROMK mod)
Cc1ccc(O)c(C(=O)c2cnc3c(c2)CN(C)C(=O)N3)c1	none
Cc1cc(N)n(-c2ncnc3scc(-c4ccc(Cl)cc4)c23)n1	none (no result: Insulin prom up)
Cc1ccc(NC(=S)Nc2ccc(Br)cc2)cc1	none (no result: ROMK mod)
COc1ccc2nc(NC(=O)c3cccnc3SC)sc2c1	Lmaj promast 81 (no result: ROMK mod)
COc1ccc(N(CC(=O)NCc2ccco2)S(=O)(=O)c2ccc(OC)c(OC)c2)cc1	none (no result: Insulin prom inh, ROMK mod)
CC(C)NCCCCOc1ccccc1-c1ccccc1	Lmaj promast 97.7
Cc1ccc(NS(=O)(=O)c2cc(NC(=O)C(C)Oc3ccccc3)ccc2C)c(C)c1 (stereo not drawn)	Lmaj promast 98 (no result: ROMK mod)
O=[N+]([O-])c1ccc(O)c(/C=N/Nc2nn[nH]n2)c1	none (no result: Insulin prom inh)
O=C(NCCN1CCOCC1)c1ccc(CSCc2cccc(Cl)c2)o1	none (no result: ROMK mod)
COc1cc(C2N(c3ccccc3)CCN2c2ccccc2)cc(OC)c1OC	none (no result: Insulin prom inh, ROMK mod)
CCn1c(SCc2ccccc2)nnc1C1CCCCC1	none (no result: Insulin prom inh, ROMK mod)
CCCC(c1nnnn1Cc1ccc(OC)cc1)N1CCN(c2ccccc2)CC1 (stereo not drawn)	none (no result: Insulin prom inh, ROMK mod)
OCC1(CCc2ccccc2)CCN(Cc2cc(Cl)ccc2O)CC1	none (no result: Insulin prom inh)
Cn1c(SCC(=O)NCc2ccc(F)cc2)nc2c([nH]c3ccccc32)c1=O	none
CCOc1ccc(OCc2cccc(C(=O)N/N=C/c3cccnc3)c2)cc1	Lmaj promast 58
Cc1cc(C)nc(SCc2ccc(C(=O)N/N=C/c3cccc(O)c3O)cc2)n1	Lmaj promast 98
COC(=O)c1c(NS(C)(=O)=O)sc2c1CCCC2	none
O=C(NNc1ncc(C(F)(F)F)cc1Cl)c1c(Cl)cccc1Cl	Cl transport mod 3.76 (no result: ROMK mod)
CC1CCCN(C(=O)CN2CCC(c3nc4ccc(Cl)cc4[nH]3)CC2)C1 (stereo not drawn)	none (no result: Insulin prom inh, ROMK mod, WT yeast gro inh, Lmaj promast)
CC(C)(C)c1ccc(/C=C/C(=O)Nc2ccncc2)cc1	Lmaj promast 87.7
NC(CCCCCP(=O)(c1ccccc1)c1ccccc1)C(=O)O (stereo not drawn)	none (no result: Insulin prom inh, WT yeast gro inh, Lmaj promast)
